Reference: PubChem BioAssay (NCI)
“And” between values parts separate entries of the source, which are not always exact repeats. Equal entries are not always repeated. The panel holds about 79,000 compounds, 15% with a hit somewhere; the sample as a whole holds those more often. Unmarked numbers belong to inactive results. The source made the active and inactive calls. Cut-off read from the data, not from the text of the source: active = growth inhibition above about 70%; inactive = the rest.

Tests used:
[1] = NCI Yeast Anticancer Drug Screen. Data for the rad50 strain (AID 155);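 note: 0% = growth of vehicle-only cultures of the same strain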; details: S. cerevisiae rad50 strain growth inhibition, hits give high values
Procedure, shortened: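 Yeast carrying a defined DNA repair defect were exposed to test compounds, and growth was compared with vehicle-treated controls to give percent inhibition.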

[2] = NCI Yeast Anticancer Drug Screen. Data for the mec2-1 strain (AID 157); details: S. cerevisiae mec2-1 strain, hits give high values
Procedure, shortened: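 Test agents were screened against the mec2-1 yeast strain, with defined DNA repair or cell cycle alteration. Growth was scored as inhibition against vehicle-only controls.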

[3] = NCI Yeast Anticancer Drug Screen. Data for the sgs1 mgt1 strain (AID 161);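 note: 0% = growth of cultures given vehicle only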; details: S. cerevisiae sgs1 mgt1 strain, hits give high values
Procedure, shortened: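 Mutant yeast exposed to compound; growth scored against vehicle-only wells.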

[4] = NCI Yeast Anticancer Drug Screen. Data for the cln2 rad14 strain (AID 165);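 note: 0% = growth equal to vehicle treated cultures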; details: S. cerevisiae cln2 rad14 strain, hits give high values
Procedure, shortened: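 Growth of compound-exposed yeast (cln2 rad14 genotype) measured and expressed as inhibition relative to vehicle.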

[5] = NCI Yeast Anticancer Drug Screen. Data for the bub3 strain (AID 167); details: S. cerevisiae bub3 mutant strain, hits give high values
Procedure, shortened: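 Compounds were applied to a genetically altered yeast strain carrying a cell-cycle control defect. Growth inhibition was scored against vehicle-treated controls.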

[6] = NCI Yeast Anticancer Drug Screen. Data for the mlh1 rad18 strain (AID 175); details: S. cerevisiae mlh1 rad18 strain growth inhibition, hits give high values
Procedure, shortened: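 In this whole-cell yeast screen, a strain with altered DNA damage repair is challenged with compound, and its growth is measured against matched vehicle-treated controls.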

[7] = at 5.0 µM (retest, dose inferred, filed as 0.5)
[8] = at 50.0 µM (retest, dose inferred, filed as 5.0)

Structure (SMILES)	growth inhibition [1, 7]	growth inhibition [1, 8]	growth inhibition [2, 7]	growth inhibition [2, 8]	growth inhibition [3, 7]	growth inhibition [3, 8]	growth inhibition [4, 7]	growth inhibition [4, 8]	growth inhibition [5, 7]	growth inhibition [5, 8]	growth inhibition [6, 7]	growth inhibition [6, 8]	growth inhibition ([1]; at 50.0 µM)	growth inhibition ([2]; at 50.0 µM)	growth inhibition ([3]; at 50.0 µM)	growth inhibition ([4]; at 50.0 µM)	growth inhibition ([5]; at 50.0 µM)	growth inhibition ([6]; at 50.0 µM)
CC(C)(C)S(=O)(=O)O.[Ag]	99% (active)	99% (active)	100% (active)	99% (active)	100% (active)	100% (active)	99% (active)	99% (active)	100% (active)	99% (active)	99% (active)	99% (active)						
COc1cccc(NC(=O)c2c(SC)c(C#N)c(=O)n(N)c2N)c1	4%	99% (active)	10%	99% (active)	7%	99% (active)	7%	98% (active)	7%	99% (active)	8%	99% (active)						
CCCC(=O)c1ccc([N+](=O)[O-])o1	13%	98% (active)	7%	99% (active)	15%	99% (active)	4%	98% (active)	16%	100% (active)	1%	98% (active)						
C=CCCCCCCCCC(=O)NN	18%	92% (active)	-1%	79% (active)	15%	92% (active)	-8%	81% (active)	0%	85% (active)	-25%	91% (active)						
N#C/C(=N\O)C(N)=O	19%	87% (active)	-3%	93% (active)	2%	83% (active)	-1%	75% (active)	3%	86% (active)	26%	86% (active)						
CCOC(=O)C(NC(C)=O)C(=O)c1ccccc1 (stereo not drawn)	-3%	6%	-3%	-4%	0%	-1%	11%	-4%	2%	-1%	-35%	-6%						
C=CC(=O)OCCOCc1ccccc1	4%	29%	-3%	12%	-1%	27%	-2%	-12%	1%	12%	-32%	18%						
COCc1cc(C)c(C#N)c(=O)[nH]1													-2.35% and 9.35%	1.5% and 5.35%	-5% and -8.7%	17.9% and -3.65%	13.3% and -7.55%	-3.9% and 0.85%
C=COC(=O)c1ccccc1C(=O)OCCCC	8%	22%	-2%	3%			7%	-6%	4%	27%	18%	6%						
S=c1nc[nH]c2ccccc12													-2.5% and -12.8%	-4.8% and -16.8%	-11% and 12.9%	-98.9% and -0.05%	-2.75% and -2.25%	
CC(C)c1cc([N+](=O)[O-])c(O)c([N+](=O)[O-])c1	46%	92% (active)	14%	75% (active)	13%	78% (active)	18%	76% (active)	29%	89% (active)	24%	91% (active)						
COCc1c(C#N)c(Cl)nc(C)c1[N+](=O)[O-]	14%	76% (active)	7%	90% (active)	14%	94% (active)	2%	94% (active)	8%	97% (active)	0%	94% (active)						
C1CCC(CCCc2nn[nH]n2)CC1	20%	53%	-1%	64%	-2%	51%	1%	44%	1%	78% (active)	13%	61%						
CN(C)CNC(=S)S	98% (active)	99% (active)	97% (active)	100% (active)	100% (active)	100% (active)			99% (active)	100% (active)	97% (active)	98% (active)						
O=C(O)c1ccc(-c2ccccc2)cc1	12%	80% (active)	0%	38%	12%	69%	-1%	39%	-1%	42%	-1%	47%						
CC(C)NC(=O)C(C)O (stereo not drawn)	4%	14%			2%	5%	2%	3%	6%	-2%	2%	10%						

Structure (SMILES)	growth inhibition [1, 7]	growth inhibition [1, 8]	growth inhibition [2, 7]	growth inhibition [2, 8]	growth inhibition [3, 7]	growth inhibition [3, 8]	growth inhibition [4, 7]	growth inhibition [4, 8]	growth inhibition [5, 7]	growth inhibition [5, 8]	growth inhibition [6, 7]	growth inhibition [6, 8]	growth inhibition ([1]; at 50.0 µM)	growth inhibition ([2]; at 50.0 µM)	growth inhibition ([3]; at 50.0 µM)	growth inhibition ([4]; at 50.0 µM)	growth inhibition ([5]; at 50.0 µM)	growth inhibition ([6]; at 50.0 µM)
Cc1ccccc1OCc1cccc(Cl)c1	8%	23%	-1%	4%	4%	43%	9%	-10%	4%	17%	-5%	6%						
CC1=C(/C=C/C(C)=C/C(=O)O)C(C)(C)CCC1	2%	67%	-2%	47%	3%	83% (active)	3%	43%	4%	64%	-36%	64%						
CNc1ncnc2nc(C)[nH]c12	0%	20%	-3%	3%	0%	16%	2%	-4%	1%	2%	-13%	16%						
CCCCC(CC)CNC(=O)/C=C\C(=O)O (stereo not drawn)	15%	85% (active)	11%	67%	10%	96% (active)	-3%	60%	6%	83% (active)	15%	91% (active)						
CCCCCCCC/C=C\CCCCCCCCOCC(O)CO (stereo not drawn)													-8.65% and -26.1%	-25.6% and -20.9%	-1.8% and -4%	-17.9% and 3.35%	-25.4% and -31.6%	
Cc1cccc(N=NC(C#N)C#N)c1	30%	95% (active)	10%	96% (active)			-7%	86% (active)	1%	94% (active)	-9%	95% (active)						
O=C(CBr)C(Br)C(Br)c1ccccc1 (stereo not drawn)	98% (active)	99% (active)	99% (active)	100% (active)	100% (active)	98% (active)	99% (active)	99% (active)	100% (active)	100% (active)	92% (active)	99% (active)						
COc1ccc(C(N)=O)cc1	14%	2%	-3%	0%	-5%	3%	-3%	-11%			16%	24%						
O=c1[nH]c2[nH]c(=S)[nH]c(=S)c2[nH]1													-19.7% and 13.8%	8.45% and -2.5%	-17.5% and -4.85%	13.8% and -41.7%	-24.7% and -10.8%	-20.1% and -0.3%
Cc1ccc(-c2c(C#N)c(-c3ccc(C)cc3)n(NS(=O)(=O)c3ccccc3)c(=O)c2C#N)cc1	30%	84% (active)	38%	94% (active)	29%	94% (active)	53%	93% (active)	52%	95% (active)	33%	85% (active)						
CCOS(=O)(=O)CC(C)(C)C	7%	92% (active)	3%	80% (active)	8%	59%	-1%	13%	4%	68%	-21%	86% (active)						
CCN(CC)C(=O)N1CCN(C)CC1													26.1% and -15.6%	-26.9% and -4.6%	1.4% and -3.65%	-41.1% and 5.8%	-1.1% and 9.7%	
Cc1ccc(C2SCC(=O)N2CCN2C(=O)CSC2c2ccc(C)o2)o1 (stereo not drawn)													7.1% and 5.95%	16.1% and 8.45%	-2.45% and 17.6%	3.15% and -0.1%	-1.45% and -3.45%	
S=c1[nH]c(=S)c2[nH]c(=S)[nH]c2[nH]1	-1%	0%	2%	6%	5%	11%	-13%	-13%	6%	6%	-23%	-23%						
COc1cc2c(cc1OC)C1Cc3cc(OC)c(OC)cc3C(C2)N1C													23.4% and -37.9%	4.4% and -16.9%	-6.2% and -5%	6.8% and 2.6%	-5.25% and -3.2%	-45% and -24.2%
CCCCN(CCCC)C(=O)C(C)OC(C)=O (stereo not drawn)	0%	25%	-4%	0%	-3%	6%	10%	1%	-2%	-8%	-38%	8%						
